Inconclusive results are not listed. The source made the active and inactive calls. Calls come from the whole dose curve; as a rule, active = well fitted cell-killing curve with a large enough effect; inconclusive = small, poorly fitted or top-dose-only effect, or effect the other way; inactive = no such curve, though single readings can be large or run the other way.
assay: Quantitative High-Throughput drug screen in 47 multiple myeloma cell lines against the NCATS MIPE library collection: KMS28PE_JCRB cell viability assay (AID 1918983); details: KMS28PE multiple myeloma viability, CellTiter-Glo ATP, 48 h; series mostly up to 45.8 µM; viability, % of DMSO control: at the top concentration; note: nearly all actives have a fitted effect of over 35% in size
How it was run: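 ATP-based CellTiter-Glo luminescence after 48 h drug exposure (37 °C, 5% CO2) of 500 myeloma cells per well. DMSO-only wells set 100% viability, media-only wells 0%; MIPE 4.0 library added by pin tool.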
Potency is the fitted concentration of half-maximal effect.

| Structure (SMILES) | viability, % of DMSO control | Potency |
| --- | --- | --- |
| C1=C2CCCN[C@H]2[C@@H]2C[C@H]1[C@@H]1CCCCN1C2 | 107% (inactive) |  |
| CC(=Cc1csc(C)n1)[C@@H]1C[C@H]2O[C@@H]2CCC[C@H](C)[C@@H](O)[C@@H](C)C(=O)C(C)(C)[C@@H](O)CC(=O)O1 | 76.5% (inactive) |  |
| Clc1ccccc1C(c1ccccc1)(c1ccccc1)n1cccn1 |  | 11.8 µM (active) |
| C[C@@H]1CC[C@H]2[C@@H](C)C(=O)O[C@@H]3O[C@@]4(C)CC[C@H]1[C@]32OO4 | 109% (inactive) |  |
| CO[C@H]1CCC(O[C@H]2C[C@H]([C@]3(C)CC[C@]4(C[C@H](O)[C@@H](C)[C@@H]([C@@H](C)C=C(C)C(=O)[C@H](C)C[C@H](C)C(=O)O)O4)O3)O[C@]3(O[C@@H]([C@H]4O[C@@](O)(CO)[C@H](C)C[C@H]4C)C[C@H]3C)[C@H]2C)O[C@H]1C (stereo not given in full) |  | 3.72 µM (active) |
| COC1=CC(C)=C[C@@H](C)[C@@H](O)[C@@H](C)CC(C)=CC=C[C@H](OC)[C@H]([C@@H](C)[C@@H](O)[C@H](C)[C@@]2(O)C[C@@H](O)[C@H](C)[C@@H](C(C)C)O2)OC1=O |  | 14.8 µM (active) |
| O=c1[nH]c2ccc(Cl)cc2c(N[C@@H]2CN3CCC2CC3)c1-c1nc2ccccc2[nH]1 |  | 2.35 µM (active) |
| CC(C)(C)[C@]1(O)C[C@@H]2OC(=O)C[C@@]23C(=O)O[C@@H]2OC(=O)[C@H](O)C213 (stereo not given in full) | 121% (inactive) |  |
| COc1ccc(N(C(=O)Oc2c(C)cccc2C)c2ccnc(Nc3ccc(N4CCN(C)CC4)cc3)n2)c(OC)c1 |  | 18.7 µM (active) |
| C[C@@H]1[C@H](O)[C@@H](C)C=CC=CCCC=CC=CC=CC=C[C@H](O[C@H]2O[C@@H](C)[C@H](O)[C@@H](N)[C@@H]2O)CC2O[C@](O)(C[C@@H](O)[C@H](O)CC[C@@H](O)C[C@@H](O)C[C@@H](O)CC(=O)O[C@H]1C)C[C@H](O)[C@H]2C(=O)O | 122% (inactive) |  |

From PubChem BioAssay (NCATS)
